{"source": "PubChem BioAssay (NCATS)", "note": "Records with an inconclusive call do not appear. Calls of active or inactive are those of the source. The call rests on the fitted dose curve; in most records, active means well fitted inhibition curve with a large enough effect; inconclusive means small, poorly fitted or top-dose-only effect; inactive means no such curve, though single readings can be large or run the other way. On the % scale 0 is the no-effect control and ±100 the full control effect; potency means the concentration at half of the fitted maximal effect.", "data": [{"test": "Primary qHTS for inhibitors of nuclear receptor binding SET domain protein 2 (NSD2) in an RCH-ACV wild type WT cells (2C) (AID 1645877); further: nearly all actives have a fitted effect of over 70% in size", "conditions": "RCH-ACV NSD2 WT (2C) viability, CellTiter-Glo, 72 h; series mostly up to 44.9 µM; activity change, negative = cell killing: at the top concentration", "values": [{"molecule": "CCN=C1N[C@@H]2[C@@H](O)[C@H](O)[C@@H](CO)O[C@@H]2S1", "activity change, negative = cell killing": "-23.1% (inactive)"}, {"molecule": "CC(=O)O[C@@]1(C)[C@@H]2CC(=C(C)C)C(=O)C[C@@]2(C)CC[C@H]1OC(=O)C1(C)OC1C", "note": "(some centres undefined)", "activity change, negative = cell killing": "-18.4% (inactive)"}, {"molecule": "C=C1C(OC(C)=O)[C@@]23CCC4[C@](C)(C(=O)O)CCC[C@@]4(C)[C@]2(O)CC[C@H]1C3", "note": "(some centres undefined)", "activity change, negative = cell killing": "-22.6% (inactive)"}, {"molecule": "CC(=O)OC1C(C)C2C(OC3OC(CO)C(O)C(O)C3O)OC=C(C(=O)O)C2C1OC(=O)c1ccccc1", "note": "(centres undefined)", "activity change, negative = cell killing": "3.92% [at 17.3 µM] (inactive)"}, {"molecule": "C[C@]1(O)CC[C@@H]2C(C(=O)O)=CO[C@@H](O[C@@H]3O[C@H](COC(=O)/C=C/c4ccc(O)c(O)c4)[C@@H](O)[C@H](O)[C@H]3O)[C@@H]21", "outcome": "inactive [at 17.3 µM]"}, {"molecule": "CC(=O)O[C@H]1C[C@@H](O)C(C)(C)C2C[C@@H](OC(C)=O)[C@]3(C)C(CC[C@@]4(C)[C@H](c5ccoc5)OC(=O)[C@H]5O[C@]543)[C@]21C", "note": "(some centres undefined)", "activity change, negative = cell killing": "0.255% [at 17.3 µM] (inactive)"}, {"molecule": "O=C(O)CCc1cc2ccoc2cc1O[C@@H]1O[C@H](CO)[C@@H](O)[C@H](O)[C@H]1O", "activity change, negative = cell killing": "1.02% (inactive)"}, {"molecule": "CC(C)c1ccc2c(c1)C(O)CC1C(C)(C(=O)O)CCCC21C", "note": "(centres undefined)", "activity change, negative = cell killing": "-14.6% (inactive)"}, {"molecule": "COc1cc(CC2COC(c3ccc(OC4OC(CO)C(O)C(O)C4O)c(OC)c3)C2CO)ccc1O", "note": "(centres undefined)", "outcome": "inactive [at 17.3 µM]"}, {"molecule": "CC1(C)CCCC2(C)c3c4c(c(=O)oc(=O)c3=CCC12)=CCC1C(C)(C)CCCC41C", "note": "(centres undefined)", "activity change, negative = cell killing": "-3.1% [at 17.3 µM] (inactive)"}, {"molecule": "CC1(C)CC[C@]2(C(=O)O[C@@H]3O[C@H](CO)[C@@H](O)[C@H](O)[C@H]3O)CC[C@]3(C)C(=CCC4[C@@]5(C)C[C@@H](O)[C@H](O)[C@@](C)(CO)C5[C@H](O)C[C@]43C)C2C1", "note": "(some centres undefined)", "activity change, negative = cell killing": "-18.4% [at 17.3 µM] (inactive)"}, {"molecule": "CC(=O)OC[C@]12[C@H](OC(C)=O)[C@H](OC(=O)c3ccccc3)[C@@H]3[C@@H](OC(C)=O)[C@]1(OC3(C)C)[C@H](C)C[C@H](OC(=O)c1ccccc1)[C@@H]2OC(=O)c1ccccc1", "activity change, negative = cell killing": "-11.1% [at 17.3 µM] (inactive)"}, {"molecule": "CC[C@H](C)[C@H](NC(=O)[C@H](Cc1ccc(O)cc1)NC(=O)[C@@H](N)C(C)C)C(=O)N[C@@H](Cc1cnc[nH]1)C(=O)N1CCC[C@H]1C(=O)N[C@@H](Cc1ccccc1)C(=O)O", "activity change, negative = cell killing": "2.6% [at 4.96 µM] (inactive)"}, {"molecule": "CC1(C)CC[C@]2(C(=O)O[C@@H]3O[C@H](CO[C@@H]4O[C@H](CO[C@@H]5O[C@H](CO)[C@H](O)[C@H](O)[C@H]5O)[C@@H](O)[C@H](O)[C@H]4O)[C@@H](O)[C@H](O[C@@H]4O[C@H](CO)[C@@H](O)[C@H](O)[C@H]4O)[C@H]3O)[C@H](O)C[C@]3(C)C(=CCC4[C@@]5(C)CC[C@H](O[C@@H]6OC[C@@H](O)[C@H](O)[C@H]6O)[C@@](C)(C(=O)O)C5CC[C@]43C)[C@@H]2C1", "note": "(some centres undefined)", "outcome": "inactive [at 9.23 µM]"}, {"molecule": "C=C1C(OC(C)=O)CCC2(C)CC3(O)OC(=O)C(C)=C3CC12", "note": "(centres undefined)", "activity change, negative = cell killing": "-19.6% (inactive)"}, {"molecule": "C/C=C(/C)C(=O)OC1CC(C)(C)CC2C3=CCC4C5(C)CCC(OC6OC(C)C(OC7OC(C(=O)O)C(O)C(OC8OC(CO)C(O)C(O)C8OC8OC(CO)C(O)C(O)C8O)C7O)C(O)C6O)C(C)(C)C5CCC4(C)C3(C)C(OC(=O)/C=C/C=C/C=C/CCC)C(OC(C)=O)C12CO", "note": "(centres undefined)", "activity change, negative = cell killing": "-14.8% [at 9.23 µM] (inactive)"}, {"molecule": "CC(C)(Oc1ccc(-c2nc3cc(Cl)ccc3s2)cc1)C(=O)O", "activity change, negative = cell killing": "-11.7% (inactive)"}, {"molecule": "CNc1nc(Cc2ccccc2)nc2c1CCNC[C@@H]2C", "activity change, negative = cell killing": "-31.9% (inactive)"}, {"molecule": "CCCC/C=C\\CCCCCc1cc(=O)c2ccccc2n1C", "activity change, negative = cell killing": "-21.4% (inactive)"}, {"molecule": "CCN(CCN(C)C)C(=O)CNCc1cc(C(N)=O)ccn1", "activity change, negative = cell killing": "2.19% (inactive)"}, {"molecule": "COc1cc(O)c2c(c1)C1(OC2=O)C(C)=CC(=O)C1O", "note": "(centres undefined)", "outcome": "inactive"}, {"molecule": "COC(=O)c1ccccc1O[C@@H]1O[C@H](CO[C@@H]2OC[C@@H](O)[C@H](O)[C@H]2O)[C@@H](O)[C@H](O)[C@H]1O", "activity change, negative = cell killing": "2.78% [at 17.3 µM] (inactive)"}, {"molecule": "COc1c2c(c(C)c3c1C(=O)OC3)OC1(C)CC(O)C34OC(O)(CCC3(C)C1C2)OC4(C)C", "note": "(centres undefined)", "activity change, negative = cell killing": "-8.89% [at 17.3 µM] (inactive)"}, {"molecule": "Nc1nc2c(nc(Sc3ccc(Cl)cc3)n2[C@@H]2O[C@@H]3COP(=O)(O)O[C@H]3[C@H]2O)c(=O)[nH]1", "outcome": "inactive"}, {"molecule": "CC1=C2C3OC(=O)C(C)C3(O)CCC2(C)CCC1", "note": "(centres undefined)", "activity change, negative = cell killing": "-3.72% (inactive)"}, {"molecule": "COC(=O)C1=COC(O[C@@H]2O[C@H](CO)[C@@H](O)[C@H](O)[C@H]2O)[C@@H]2[C@@](C)(O)[C@@H](OC(=O)/C=C/c3ccccc3)C[C@]12O", "note": "(some centres undefined)", "outcome": "inactive [at 17.3 µM]"}, {"molecule": "C[C@@H]1O[C@@H](O[C@H]2[C@@H]3C=CO[C@@H](O[C@@H]4O[C@H](CO)[C@@H](O)[C@H](O)[C@H]4O)[C@@H]3[C@@]3(CO)O[C@@H]23)[C@H](O)[C@H](OC(=O)/C=C/c2ccc(O)cc2)[C@H]1OC(=O)/C=C/c1ccc(O)cc1", "activity change, negative = cell killing": "0.962% [at 17.3 µM] (inactive)"}, {"molecule": "COc1ccc(CCC(=O)O)c(O[C@@H]2O[C@H](CO)[C@@H](O)[C@H](O)[C@H]2O)c1", "activity change, negative = cell killing": "1.13% (inactive)"}, {"molecule": "CC1C2=CC(=O)OC2(O)CC2C1C(OC(=O)c1ccccc1)C(OC(=O)c1ccccc1)C1(O)C2(C)CCC(O)C1(C)C(=O)O", "note": "(centres undefined)", "activity change, negative = cell killing": "-19.7% [at 17.3 µM] (inactive)"}, {"molecule": "C=C1CCC2(OC1)OC1CC3C4CC=C5CC(O)CC(O[C@@H]6OC[C@H](OC(=O)C(O)C(C)CC)[C@H](O)[C@H]6O[C@@H]6O[C@@H](C)[C@H](O)[C@@H](O)[C@H]6O)C5(C)C4CCC3(C)C1C2C", "note": "(some centres undefined)", "activity change, negative = cell killing": "-9.66% [at 9.23 µM] (inactive)"}, {"molecule": "CC(=O)OC12CC(C)C(O)C1/C=C(/COC1OC(CO)C(O)C(O)C1O)CCC1C(/C=C(\\C)C2=O)C1(C)C", "note": "(centres undefined)", "activity change, negative = cell killing": "-3.1% [at 17.3 µM] (inactive)"}, {"molecule": "C=C(CCO)C(=O)OCC1OCC(OC(=O)C(=C)CCO[C@@H]2O[C@H](COC(=O)C(=C)CCO[C@@H]3O[C@H](CO)[C@@H](O)[C@H](O)[C@H]3O)[C@@H](O)[C@H](O)[C@H]2O)C(O)C1O", "note": "(some centres undefined)", "activity change, negative = cell killing": "-21.5% [at 17.3 µM] (inactive)"}, {"molecule": "OC[C@H]1O[C@@H](OCc2ccccc2)[C@H](O)[C@@H](O)[C@@H]1O", "outcome": "inactive"}, {"molecule": "CC(C)CC(=O)O[C@@H]1O[C@H](CO)[C@@H](O[C@H]2O[C@H](C)[C@@H](N[C@H]3C=C(CO)[C@@H](O[C@H]4O[C@H](CO)[C@@H](O[C@H]5O[C@H](CO)[C@@H](O[C@H]6O[C@H](CO)[C@@H](O)[C@H](O)[C@H]6O)[C@H](O)[C@H]5O)[C@H](O)[C@H]4O)[C@H](O)[C@H]3O)[C@H](O)[C@H]2O)[C@H](O)[C@H]1O", "outcome": "inactive [at 9.23 µM]"}, {"molecule": "C=C1C(O)C(O)C2(CC3C(C)=CCC4C(C)(C(=O)O)CCCC34C)OC2C1O", "note": "(centres undefined)", "activity change, negative = cell killing": "-18.7% (inactive)"}, {"molecule": "CC1=C2C(=O)C=C(CO)C2C2OC(=O)C(CS(=O)(=O)O)C2C(OC(=O)Cc2ccc(O)cc2)C1", "note": "(centres undefined)", "activity change, negative = cell killing": "-26.8% [at 17.3 µM] (inactive)"}, {"molecule": "CC1CCC2(C(=O)O)CCC3(C)C(=CCC4C5(C)C[C@@H](O)[C@@H](O)C(C)(CO)C5CCC43C)C2C1(C)O", "note": "(some centres undefined)", "Potency": "3.17 µM (active)"}, {"molecule": "CC1=C2CC(=O)C(C)CC/C=C(\\C)CC2OC1=O", "note": "(centres undefined)", "activity change, negative = cell killing": "-4.91% (inactive)"}, {"molecule": "O=C(O)c1ccncc1Nc1nn(CCN2CCC(F)(F)CC2)c2ccc(F)cc12", "outcome": "inactive"}]}]}
